# Experimental data from PubChem BioAssay.
# Activity calls are given as the source filed them. Unless noted, no rule for the calls is given here.
# How the values were obtained:
# [1] = HepG2 liver cancer cell viability effects, profiling panel, resazurin fluorescence, 24 h, PK04 Diversity Set (AID 1172); conditions: higher = more signal
# [2] = basal S. cerevisiae growth modulation, no modifier, primary screen, OD600, strain BY4716, 24 h, basal condition (AID 1173); conditions: OD600, 24 h, higher = more signal, called active from +8 up or from −8 down
# [3] = MM1S myeloma cell viability, profiling panel, resazurin fluorescence, basal, 24 h, PK04 Diversity Set (AID 1174); conditions: higher = more signal, called active from +8 up or from −8 down;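 also: MM1S multiple myeloma cell line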
# [4] = target: Dihydroorotate dehydrogenase (quinone), mitochondrial (Plasmodium falciparum (isolate 3D7)) (UniProt Q08210); assay: PfDHODH enzyme inhibitors, primary screen, biochemical, C-terminal His tag, absorbance 600 nm (AID 1175); conditions: DCIP absorbance 600 nm, higher = more signal, called active from +8 up or from −8 down;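 also: recombinant parasite enzyme with a five histidine tag at its C terminus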
# [5] = P. aeruginosa biofilm formation inhibitors, primary screen, strain PAO1, LB-PBS medium, absorbance 600 nm (AID 1176); conditions: P. aeruginosa PAO1 growth/biofilm, A600, 12 h; higher = more signal
# [6] = S. cerevisiae RM11-1a growth modifiers, primary screen, strain RM11-1a, OD600, basal, 24 h (AID 1177); conditions: OD600, 24 h, higher = more signal, called active from +8 up or from −8 down;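 also: cultures grown under basal conditions with no added stressor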
# [7] = E. coli acrAB mutant growth effects, primary screen, E. coli filamentation inducers, strain DRC39, OD650, 24 h (AID 1178); conditions: higher = more signal, called active from +8 up or from −8 down;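 also: growth measured as culture turbidity by optical density at 650 nm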
# [8] = E. coli acrAB mutant growth effects, primary screen, E. coli filamentation inducers, strain DRC39, OD650, 48 h (AID 1179);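 also: screen aims at cell division blockers that make cells filament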; conditions: E. coli DRC39 delta-acrAB growth, higher = more signal, called active from +8 up or from −8 down
# [9] = RPMI8226 myeloma cell viability, profiling panel, resazurin fluorescence, basal, 24 h, PK04 Diversity Set (AID 1180); conditions: higher = more signal;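 also: RPMI8826 multiple myeloma cell line at 5000 cells per well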
# [10] = target: E3 ubiquitin-protein ligase XIAP (Homo sapiens) (UniProt P98170); assay: XIAP binders, primary screen, biophysical, small-molecule microarray, fluorescence 635 nm (AID 1181); conditions: small-molecule microarray binding, higher = more signal;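 also: score merges 667 nm emission and signal to noise over triplicate slides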
# [11] = system: XIP peptide (Xip251-270) binding; assay: small-molecule binders of XIP peptide, primary screen, biochemical, small-molecule microarray, fluorescence 635/667 nm, 0.1 µg/mL protein (AID 1182); conditions: fluorescent protein binding, 635 nm, higher = more signal, called active from +8 up or from −8 down
# [12] = system: XIP peptide (Xip251-270); assay: small-molecule binders of XIP peptide, primary screen, biochemical, small-molecule microarray, fluorescence 635/667 nm, 0.5 µg/mL protein (AID 1183); conditions: small-molecule microarray binding, fluorescence 635 nm; higher = more signal
# [13] = Plasmodium falciparum growth inhibition, primary screen, strain 3D7, DAPI fluorescence, 100 nL (AID 1184);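 also: parasites grown inside human red blood cells in medium with human serum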; conditions: P. falciparum 3D7 growth, 3 d, higher = more signal
# [14] = target: Homeobox protein Hox-A13 (Mus musculus) (UniProt Q62424); assay: inhibitors of HoxA13-DNA binding, primary screen, biochemical, fluorescence polarization, labeled oligonucleotide (AID 1185); conditions: 15 min, higher = more signal, called active from +8 up or from −8 down
# [15] = inhibitors of hydroxyurea-induced Chk1 phosphorylation, primary screen, imaging, HeLa, phospho-Chk1 antibody, percent positive cells (AID 1186); conditions: hydroxyurea-induced phospho-Chk1 immunofluorescence imaging, higher = more signal
# [16] = inhibitors of hydroxyurea-induced Chk1 phosphorylation, primary screen, imaging, HeLa, phospho-Chk1 nuclear intensity (AID 1187); conditions: hydroxyurea-induced phospho-Chk1 immunofluorescence imaging, higher = more signal
# Chain of Dihydroorotate dehydrogenase (quinone), mitochondrial (Plasmodium falciparum (isolate 3D7)) (Q08210 whole entry, looked up): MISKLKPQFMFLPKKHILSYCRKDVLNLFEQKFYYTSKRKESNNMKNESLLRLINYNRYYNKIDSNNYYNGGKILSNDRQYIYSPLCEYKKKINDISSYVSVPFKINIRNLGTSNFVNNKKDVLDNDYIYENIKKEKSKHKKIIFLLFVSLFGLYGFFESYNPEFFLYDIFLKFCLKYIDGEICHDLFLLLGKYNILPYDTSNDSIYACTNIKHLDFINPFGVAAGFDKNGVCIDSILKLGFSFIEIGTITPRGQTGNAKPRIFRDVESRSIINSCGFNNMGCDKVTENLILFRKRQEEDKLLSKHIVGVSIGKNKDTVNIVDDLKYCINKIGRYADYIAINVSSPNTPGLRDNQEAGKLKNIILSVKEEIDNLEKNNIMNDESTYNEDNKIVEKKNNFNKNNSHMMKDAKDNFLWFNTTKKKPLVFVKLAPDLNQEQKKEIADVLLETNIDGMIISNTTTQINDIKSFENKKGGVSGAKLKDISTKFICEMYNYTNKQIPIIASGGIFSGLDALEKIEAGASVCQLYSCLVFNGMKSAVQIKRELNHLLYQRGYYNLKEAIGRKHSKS
# Chain of E3 ubiquitin-protein ligase XIAP (Homo sapiens) (P98170 whole entry, looked up): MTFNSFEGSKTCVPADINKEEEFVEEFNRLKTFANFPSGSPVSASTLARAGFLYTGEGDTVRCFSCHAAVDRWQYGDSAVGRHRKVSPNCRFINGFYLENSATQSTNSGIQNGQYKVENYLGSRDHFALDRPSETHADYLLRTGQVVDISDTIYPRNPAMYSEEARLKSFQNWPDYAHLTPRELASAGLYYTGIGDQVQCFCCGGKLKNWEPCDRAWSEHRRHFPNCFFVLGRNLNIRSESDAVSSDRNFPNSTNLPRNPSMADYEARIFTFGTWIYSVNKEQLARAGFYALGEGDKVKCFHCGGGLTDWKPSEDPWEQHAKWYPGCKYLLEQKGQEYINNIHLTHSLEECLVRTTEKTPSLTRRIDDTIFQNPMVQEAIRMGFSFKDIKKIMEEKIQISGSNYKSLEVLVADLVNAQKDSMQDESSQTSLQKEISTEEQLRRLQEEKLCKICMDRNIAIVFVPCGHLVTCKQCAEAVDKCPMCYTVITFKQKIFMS
# Chain of Homeobox protein Hox-A13 (Mus musculus) (Q62424 whole entry, looked up): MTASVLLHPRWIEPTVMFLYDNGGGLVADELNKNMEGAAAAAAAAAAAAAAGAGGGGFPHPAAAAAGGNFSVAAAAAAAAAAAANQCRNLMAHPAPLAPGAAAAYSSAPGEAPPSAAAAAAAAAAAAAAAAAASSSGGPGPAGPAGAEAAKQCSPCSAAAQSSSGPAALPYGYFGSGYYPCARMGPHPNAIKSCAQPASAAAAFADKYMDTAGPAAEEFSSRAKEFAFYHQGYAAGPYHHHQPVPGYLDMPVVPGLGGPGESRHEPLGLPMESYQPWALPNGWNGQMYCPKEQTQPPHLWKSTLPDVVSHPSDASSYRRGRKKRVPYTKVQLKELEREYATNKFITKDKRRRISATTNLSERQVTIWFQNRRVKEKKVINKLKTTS
Structure (SMILES),z-score [1],z-score [2],z-score [3],composite z-score [4],z-score [5],z-score [6],z-score [7],z-score [8],z-score [9],composite z-score [10],composite z-score [11],composite z-score [12],z-score [13],z-score [14],z-score [15],z-score [16]
C=C(C)C1C(=C)CN([C@H](CO)c2ccccc2)C1=O (stereo not given in full),1.04,-2.16 (inactive),0.267 (inactive),-0.232 (inactive),-0.611 (inactive),0.229 (inactive),0.692 (inactive),-0.829 (inactive),-0.403,-0.11,-0.389 (inactive),-0.149,-0.977,-2.61 (inactive),-0.347 (inactive),-0.339 (inactive)
CCOc1cc(C(O)C2C=CC3C(=O)N(c4ccccc4)C(=O)C3N2Nc2ccccc2)ccc1O (stereo not given),-0.147,-2.46 (inactive),-1.07 (inactive),0.392 (inactive),1.1 (inactive),1.16 (inactive),-0.345 (inactive),-0.649 (inactive),-0.0963,-0.189,0.497 (inactive),0.221,-0.033,-4.03 (inactive),-0.516 (inactive),-0.835 (inactive)
COC(=O)[C@@]1(Cc2ccccc2)[C@H]2c3cc(C(=O)N(C)C)n(CCSCCO)c3C[C@H]2CN1C(=O)c1ccccc1,-0.821,0.319 (inactive),-0.345 (inactive),-0.394 (inactive),0.15 (inactive),0.152 (inactive),-0.976 (inactive),-0.68 (inactive),-0.151,0.212,0.115 (inactive),0.443,-0.522,-4.76 (inactive),0.585 (inactive),0.248 (inactive)
CC1(C)[C@@H]2CC(C(O)C3C=CC4C(=O)N(c5ccccc5)C(=O)C4N3Nc3ccccc3)=C[C@H]1C2 (stereo not given in full),0.0594,-3.01 (inactive),-0.852 (inactive),0.232 (inactive),0.711 (inactive),-0.0064 (inactive),-0.441 (inactive),-0.328 (inactive),-1.08,0.169,0.386 (inactive),0.576,-0.0796,-3.65 (inactive),-0.583 (inactive),-0.715 (inactive)
CCCC[C@H]1OB(O)C[C@H]2C1=C(COc1ccccc1)C[C@H]1C(=O)N(C)C(=O)[C@H]12,-0.0384,-2.57 (inactive),-0.508 (inactive),-0.514 (inactive),-0.0946 (inactive),-0.798 (inactive),-0.121 (inactive),-0.316 (inactive),-0.59,-0.031,-0.146 (inactive),-0.544,1.68,-4.62 (inactive),-0.267 (inactive),0.201 (inactive)
C[N+](C)(C)CCCCNC(=O)[C@H]1C[C@H]2C(=O)N[C@@H](Cc3ccccc3)C(=O)N2[C@H]1c1ccc(O)cc1,-1.87,0.606 (inactive),-0.0345 (inactive),-30.9 (active),0.516 (inactive),0.644 (inactive),0.783 (inactive),1.17 (inactive),-0.9,-0.355,1.17 (inactive),-0.229,0.498,-1.49 (inactive),0.671 (inactive),0.345 (inactive)
COCCOC(=O)N1C(=O)[C@@]2(c3cc(C#CCCO)ccc31)[C@H](C(=O)Nc1nc3ccccc3s1)[C@H]1C(=O)O[C@H](c3ccccc3)[C@H](c3ccccc3)N1[C@@H]2c1ccc(OCCO)cc1,1.04,1.96 (inactive),-0.922 (inactive),-0.944 (inactive),2.84 (inactive),2.33 (inactive),0.348 (inactive),0.215 (inactive),-1.66,0.154,0.886 (inactive),0.744,-1.12,0.518 (inactive),-0.502 (inactive),-0.558 (inactive)
COc1cc(OC)c(C(O)C2C=CC3C(=O)NC(=O)C3N2Nc2ccc(Cl)cc2Cl)cc1Br (stereo not given),-3.99,-14.7 (active),-2.48 (inactive),-0.0023 (inactive),0.338 (inactive),0.695 (inactive),-0.0795 (inactive),-1.06 (inactive),-2.27,0.367,1.11 (inactive),0.369,-0.0679,-5.65 (inactive),0.66 (inactive),0.862 (inactive)
CC(C)c1ccc(NN2C(C(O)c3cc(C(F)(F)F)cc(C(F)(F)F)c3)C=CC3C(=O)N(c4ccccc4)C(=O)C32)cc1 (stereo not given),-2.42,-1.33 (inactive),-3.12 (inactive),0.643 (inactive),1.18 (inactive),1.79 (inactive),-0.447 (inactive),-0.729 (inactive),-5.25,0.0813,0.544 (inactive),0.641,-0.764,-3.49 (inactive),0.652 (inactive),0.417 (inactive)
O=C1OCCC/C=C\[C@H]2OC34C=CCN(Cn5nnc6ccccc65)C(=O)[C@H]3N(CCO)C(=O)[C@@H]4C12 (stereo not given in full),-0.345,-0.0322 (inactive),0.158 (inactive),1.16 (inactive),0.469 (inactive),0.821 (inactive),0.254 (inactive),-0.146 (inactive),0.0966,0.213,-0.0143 (inactive),0.96,-1.18,-4.72 (inactive),0.0428 (inactive),0.371 (inactive)
CO[C@H]1O[C@H](CO)[C@@H](OC(=O)Nc2ccc(Br)cc2)[C@H](OC(=O)c2cc3ccccc3[nH]2)[C@H]1OC(=O)c1cc2ccccc2[nH]1,-3.36,-0.98 (inactive),-2.32 (inactive),-1.2 (inactive),1.16 (inactive),-1.02 (inactive),1.21 (inactive),1.78 (inactive),-4.77,-0.0011,1.36 (inactive),0.716,-1.64,-2.09 (inactive),-0.547 (inactive),-0.872 (inactive)
COCCOC(=O)N1C(=O)[C@@]2(c3ccccc31)[C@H](c1ccccc1OCCO)N1[C@H](c3ccccc3)[C@H](c3ccccc3)OC(=O)[C@H]1[C@@H]2C(=O)Nc1nc2ccccc2s1,0.487,1.33 (inactive),-0.442 (inactive),0.662 (inactive),2.76 (inactive),2.22 (inactive),0.931 (inactive),1.74 (inactive),0.0081,0.0623,0.219 (inactive),0.823,-0.697,0.922 (inactive),0.002 (inactive),0.122 (inactive)
COc1cc2c(cc1OC)CN(C(=O)[C@@H]1[C@H]3C(=O)O[C@H](c4ccccc4)[C@H](c4ccccc4)N3[C@H](c3ccc(O)cc3)[C@@]13C(=O)Nc1ccc(C#CC4(O)CCCCCC4)cc13)CC2,0.396,-0.313 (inactive),0.323 (inactive),-0.495 (inactive),0.958 (inactive),0.525 (inactive),0.241 (inactive),0.475 (inactive),0.777,-0.0559,0.479 (inactive),0.774,-0.489,-1.53 (inactive),0.263 (inactive),0.812 (inactive)
CCOC(=O)C[C@H]1[C@H](OC(=O)Cc2ccc3c(c2)OCO3)[C@@H](NC(=O)c2ccc(-c3ccccc3)cc2)c2cc(OCCCO)ccc2N1C(=O)Cc1ccc(OC)cc1,0.366,-1.02 (inactive),0.322 (inactive),-1.32 (inactive),-0.0178 (inactive),-1.82 (inactive),0.261 (inactive),0.877 (inactive),0.489,0.179,0.784 (inactive),0.0066,-1.72,-1.61 (inactive),-0.324 (inactive),-0.116 (inactive)
COc1ccc(C(O)C2C=CC3C(=O)N(c4ccccc4)C(=O)C3N2Nc2ccccc2F)cc1OCc1ccccc1 (stereo not given),-0.299,-0.737 (inactive),-1.66 (inactive),-0.318 (inactive),1.11 (inactive),-0.0242 (inactive),-0.472 (inactive),0.226 (inactive),-1.55,0.0158,1.26 (inactive),0.698,-0.193,-0.0495 (inactive),-0.75 (inactive),-1.22 (inactive)
